In assay [1] the target is D(1A) dopamine receptor (Homo sapiens) (UniProt P21728). Kind of assay: NVS_GPCR_hDRD1: NovaScreen (NVS) G Protein-Coupled Receptor Assay for human Dopamine Receptor D1 (DRD1) (AID 2283269). A digest of the protocol: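 Cell-free competition with radioligand, filter-trapped and scintillation-counted 1 h post-dose, using HEK293-derived human D1 preparation. Duplicate single-point testing at 25 uM first, then concentration series for actives; DMSO served as baseline, loss-of-signal scored.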
Sequence of D(1A) dopamine receptor (Homo sapiens) (P21728 whole entry, looked up): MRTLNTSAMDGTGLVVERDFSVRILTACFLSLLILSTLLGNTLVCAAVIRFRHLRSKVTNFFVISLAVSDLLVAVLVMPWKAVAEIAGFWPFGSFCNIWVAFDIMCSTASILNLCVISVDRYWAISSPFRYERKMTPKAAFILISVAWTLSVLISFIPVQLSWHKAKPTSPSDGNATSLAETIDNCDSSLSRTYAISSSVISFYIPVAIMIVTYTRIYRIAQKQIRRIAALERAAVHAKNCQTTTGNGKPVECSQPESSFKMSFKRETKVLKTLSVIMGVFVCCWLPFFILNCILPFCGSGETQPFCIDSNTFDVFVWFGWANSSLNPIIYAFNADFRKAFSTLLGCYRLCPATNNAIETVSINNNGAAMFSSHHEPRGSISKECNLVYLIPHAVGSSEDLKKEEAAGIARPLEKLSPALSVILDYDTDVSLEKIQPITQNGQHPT

Assay [2] deals with human Thromboxane A2 Receptor (TXA2), TBXA2R (gene 6915) (UniProt P21731). Kind of assay: NVS_GPCR_hTXA2: NovaScreen (NVS) G Protein-Coupled Receptor Assay for human Thromboxane A2 Receptor (TXA2) (AID 2283282).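 Also: actives reduce bound radioligand signal relative to DMSO baseline.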 A digest of the protocol: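 Human platelet membranes tested for radioligand displacement by filtration and scintillation counting 1 h post-dose. Screened in duplicate at 25 uM; activity fitted as signal loss relative to DMSO.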
Sequence of human Thromboxane A2 Receptor (TXA2), TBXA2R (gene 6915) (P21731 whole entry, looked up): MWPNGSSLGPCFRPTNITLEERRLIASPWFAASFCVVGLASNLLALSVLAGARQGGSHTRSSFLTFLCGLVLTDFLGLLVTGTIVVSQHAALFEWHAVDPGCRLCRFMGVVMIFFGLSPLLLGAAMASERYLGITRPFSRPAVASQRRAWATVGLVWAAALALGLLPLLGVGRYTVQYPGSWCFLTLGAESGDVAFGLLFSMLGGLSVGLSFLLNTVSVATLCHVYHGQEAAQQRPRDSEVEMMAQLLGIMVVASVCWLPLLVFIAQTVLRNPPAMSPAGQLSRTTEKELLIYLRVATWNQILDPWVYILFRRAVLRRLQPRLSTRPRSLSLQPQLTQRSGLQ

The target in assay [3] is human Neurokinin, NK2 Receptor, TACR2 (gene 6865) (UniProt P21452). Kind of assay: NVS_GPCR_hNK2: NovaScreen (NVS) G Protein-Coupled Receptor Assay for human Neurokinin, NK2 Receptor (AID 2283278).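 Also: actives reduce bound radioligand signal relative to DMSO baseline.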 A digest of the protocol:
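Cell-free radioligand binding using receptor protein extracted from CHO cells; readings taken 4 hours after chemical dosing by filter-based scintillation counting. Primary screen ran single concentration (25 uM) in duplicate; actives followed up in concentration series, loss-of-signal versus DMSO baseline.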

Assay [4] addresses bovine Estrogen Receptor (ER), ESR1 (gene 407238) (UniProt P49884). Kind of assay: NVS_NR_bER: NovaScreen (NVS) Nuclear Receptor Binding Assay for bovine Estrogen Receptor (ER) (AID 2283345).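 Also: actives lower the bound radioligand count which means they displace the ER ligand.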 A digest of the protocol:
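Displacement of a radioligand from estrogen receptor in bovine uterine membrane preparations; scintillation signal taken at 18 hours, DMSO as baseline. Single-concentration duplicates (25 uM) preceded concentration-response follow-up of actives.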

Assay [5] has as its target human Adenosine A1 Receptor (AdoRA1), ADORA1 (gene 134) (UniProt P30542). Kind of assay: NVS_GPCR_hAdoRA1: NovaScreen (NVS) G Protein-Coupled Receptor Assay for human Adenosine A1 Receptor (AdoRA1) (AID 2283254). An outline of the steps: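 Radioligand competition binding on human cortical membranes, 1 h after compound addition; bound radioactivity read by filtration and scintillation counting. Loss of signal versus DMSO baseline scored as displacement; primary screen duplicate at 25 uM, actives retested in concentration series.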

Assay [6] addresses human Opioid Receptor Mu (Opiate Mu), OPRM1 (gene 4988) (UniProt P35372). Kind of assay: NVS_GPCR_hOpiate_mu: NovaScreen (NVS) G Protein-Coupled Receptor Assay for human Opioid Receptor Mu (Opiate Mu) (AID 2283290).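 Also: hits lower bound tracer signal versus DMSO meaning displacement of the ligand.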 A digest of the protocol: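 Primary screen in duplicate at 25 uM, with actives followed in concentration series. CHO-derived receptor membranes, cell-free; bound radioligand read by scintillation counting after filtration at 2.5 h, decrease scored against DMSO.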

In assay [7] the target is human Androgen Receptor (AR), AR (gene 367) (UniProt P10275). Kind of assay: NVS_NR_hAR: NovaScreen (NVS) Nuclear Receptor Binding Assay for human Androgen Receptor (AR) (AID 2283332). A digest of the protocol: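 Radioligand competitive binding, scintillation read-out, in cell-free extract from LnCAP, measured 20 h after dosing. Screened first in duplicate at 25 uM, then concentration series for actives; activity fitted against DMSO.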

Assay [8] addresses rat Peripheral-type Benzodiazepine Receptor (PBR), Tspo (gene 24230) (UniProt P16257). Kind of assay: NVS_MP_rPBR: NovaScreen (NVS) Membrane Protein Assay for rat Peripheral-type Benzodiazepine Receptor (PBR) (AID 2283335). An outline of the steps:
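Single-concentration duplicate screening at 25 uM preceded concentration-series retesting of actives. Binding of a specific radioligand to rat kidney membrane PBR was read by filtration radiodetection after 1 h, with plate-wise positive and negative controls.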

Assay [9] deals with chimpanzee Androgen Receptor (AR), AR (gene 747460) (UniProt O97775). Kind of assay: NVS_NR_cAR: NovaScreen (NVS) Nuclear Receptor Binding Assay for chimpanzee Androgen Receptor (AR) (AID 2283346).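 Also: radioligand displacement from AR measured by scintillation counting in a cell-free assay.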 A digest of the protocol:
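Cell-free competition binding with insect-cell (Sf9/Sf21) extracted chimpanzee AR; scintillation signal from lysate at 72 h. Screened in duplicate at 25 uM, then concentration-response for actives; fitting relative to DMSO.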

The target of assay [10] is guinea pig Leukotriene D4 Receptor (LTD4), CYSLTR1 (gene 100135514) (UniProt Q2NNR5). Kind of assay: NVS_GPCR_gLTD4: NovaScreen (NVS) G Protein-Coupled Receptor Assay for guinea pig Leukotriene D4 Receptor (LTD4) (AID 2283248). A digest of the protocol: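 Guinea pig lung membrane preparation; bound radioligand measured by filter scintillation after 1 h, loss of signal versus DMSO marking displacement. Compounds tested at 25 uM in duplicate, hits retested to max 50 uM.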

For assay [11], the target named is human Adenosine A2a Receptor (AdoRA2a), ADORA2A (gene 135) (UniProt P29274). Kind of assay: NVS_GPCR_hAdoRA2a: NovaScreen (NVS) G Protein-Coupled Receptor Assay for human Adenosine A2a Receptor (AdoRA2a) (AID 2283256). A digest of the protocol: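 HEK293-derived receptor preparation, radioligand displacement, 1.5 h, filtration + scintillation read. Loss of bound signal scored vs DMSO. Single-point 25 uM in duplicate first, then concentration-response for actives.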
Sequence of human Adenosine A2a Receptor (AdoRA2a), ADORA2A (gene 135) (P29274 whole entry, looked up): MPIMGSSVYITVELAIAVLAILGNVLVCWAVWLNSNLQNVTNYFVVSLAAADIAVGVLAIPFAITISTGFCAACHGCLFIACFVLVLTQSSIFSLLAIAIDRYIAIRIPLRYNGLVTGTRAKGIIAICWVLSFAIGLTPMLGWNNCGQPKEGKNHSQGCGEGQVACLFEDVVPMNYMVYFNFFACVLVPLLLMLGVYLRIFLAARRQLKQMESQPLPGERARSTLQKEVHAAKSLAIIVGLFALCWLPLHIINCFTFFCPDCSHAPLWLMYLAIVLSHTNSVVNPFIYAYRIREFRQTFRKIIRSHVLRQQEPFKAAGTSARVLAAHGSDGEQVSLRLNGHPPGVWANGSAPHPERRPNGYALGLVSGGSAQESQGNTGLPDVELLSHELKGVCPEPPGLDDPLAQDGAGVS

The target in assay [12] is rat Thyrotropin Releasing Hormone Receptor (TRH), Trhr (gene 25570) (UniProt Q01717). Kind of assay: NVS_GPCR_rTRH: NovaScreen (NVS) G Protein-Coupled Receptor Assay for rat Thyrotropin Releasing Hormone Receptor (TRH) (AID 2283329).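 Also: hit means lower bound tracer signal versus DMSO baseline.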 An outline of the steps: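 Competitive radioligand binding on rat forebrain membrane preparations, with filtration and scintillation readout after 4 h. Primary testing in duplicate at 25 uM; actives confirmed in concentration-response. DMSO defined baseline.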
Sequence of rat Thyrotropin Releasing Hormone Receptor (TRH), Trhr (gene 25570) (Q01717 whole entry, looked up): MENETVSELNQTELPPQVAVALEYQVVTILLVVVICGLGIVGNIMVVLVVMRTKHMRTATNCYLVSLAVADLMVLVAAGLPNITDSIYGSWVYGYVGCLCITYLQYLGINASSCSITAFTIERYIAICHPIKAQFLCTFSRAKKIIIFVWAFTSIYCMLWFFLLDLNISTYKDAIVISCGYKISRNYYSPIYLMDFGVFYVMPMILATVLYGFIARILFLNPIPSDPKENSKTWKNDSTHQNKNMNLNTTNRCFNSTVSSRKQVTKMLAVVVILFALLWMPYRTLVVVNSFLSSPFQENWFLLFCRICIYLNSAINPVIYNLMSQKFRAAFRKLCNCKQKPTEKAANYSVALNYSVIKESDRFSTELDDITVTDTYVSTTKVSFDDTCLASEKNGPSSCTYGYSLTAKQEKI

Assay [13] is described as follows: NVS_IC_rCaBTZCHL: NovaScreen (NVS) Ion Channel Assay for Calcium Channel, Type L, Benzothiazepine Site (CaBTZCHL) (AID 2283337). A digest of the protocol: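 Rat cortical membrane preparation, cell-free. Radioligand displaced by test chemical; 1.5 h incubation; filtration, scintillation count. DMSO = negative control/baseline. Primary: duplicate, 25 uM; secondary: concentration series.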

The target in assay [14] is Muscarinic acetylcholine receptor M2 (Homo sapiens) (UniProt P08172). Kind of assay: NVS_GPCR_hM2: NovaScreen (NVS) G Protein-Coupled Receptor Assay for human Muscarinic, M2 Receptor (AID 2283273). An outline of the steps:
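CHO-expressed human M2 receptor preparation, competitive displacement of a radioligand read by filter-based scintillation counting after 1 h. Single 25 uM duplicate screen, then concentration-response follow-up of actives; DMSO baseline.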

Assay [15] addresses guinea pig Opioid, Kappa 1 Receptor (OpiateK), OPRK1 (gene 100135587) (UniProt P41144). Kind of assay: NVS_GPCR_gOpiateK: NovaScreen (NVS) G Protein-Coupled Receptor Assay for guinea pig Opioid, Kappa 1 Receptor (OpiateK) (AID 2283252).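 Also: active means reduced radioligand binding relative to DMSO.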 An outline of the steps: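 Radioligand binding to kappa opioid receptor in guinea pig cerebellar membranes, read by filtration and scintillation at 2 h. Compounds first tested in duplicate at 25 uM, then actives in concentration series; signal loss fitted against DMSO.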

Assay [16] has as its target human Endothelin Receptor Type A (ETA), EDNRA (gene 1909) (UniProt P25101). Kind of assay: NVS_GPCR_hETA: NovaScreen (NVS) G Protein-Coupled Receptor Assay for human Endothelin Receptor Type A (ETA) (AID 2283265). An outline of the steps: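 Binding of radioligand to membrane protein extracted from SH-SY5Y cells was read by filtration and scintillation after 3 h. Compounds were screened at 25 uM in duplicate, with hits followed up in singleton concentration series to 50 uM.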

The target in assay [17] is Muscarinic acetylcholine receptor M1 (Homo sapiens) (UniProt P11229). Kind of assay: NVS_GPCR_hM1: NovaScreen (NVS) G Protein-Coupled Receptor Assay for human Muscarinic, M1 Receptor (AID 2283270). A digest of the protocol:
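Actives from a duplicate 25 uM single-point screen were retested in concentration series. Binding measured as displacement of a radioligand from CHO-derived receptor preparation, 1 h incubation, filtration and scintillation counting, analysed as signal loss against DMSO.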

The target of assay [18] is human Orphanin, Opioid Related Nociceptin Receptor 1 (ORL1), OPRL1 (gene 4987) (UniProt P41146). Kind of assay: NVS_GPCR_hORL1: NovaScreen (NVS) G Protein-Coupled Receptor Assay for human Orphanin, Opioid Related Nociceptin Receptor 1 (ORL1) (AID 2283283). A digest of the protocol: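 Cell-free binding using HEK293-derived receptor protein: radioligand displacement measured by filter scintillation 1 hour after dosing. Primary testing at 25 uM in duplicate, followed by singleton concentration series up to 50 uM; DMSO served as negative control.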
Sequence of human Orphanin, Opioid Related Nociceptin Receptor 1 (ORL1), OPRL1 (gene 4987) (P41146 whole entry, looked up): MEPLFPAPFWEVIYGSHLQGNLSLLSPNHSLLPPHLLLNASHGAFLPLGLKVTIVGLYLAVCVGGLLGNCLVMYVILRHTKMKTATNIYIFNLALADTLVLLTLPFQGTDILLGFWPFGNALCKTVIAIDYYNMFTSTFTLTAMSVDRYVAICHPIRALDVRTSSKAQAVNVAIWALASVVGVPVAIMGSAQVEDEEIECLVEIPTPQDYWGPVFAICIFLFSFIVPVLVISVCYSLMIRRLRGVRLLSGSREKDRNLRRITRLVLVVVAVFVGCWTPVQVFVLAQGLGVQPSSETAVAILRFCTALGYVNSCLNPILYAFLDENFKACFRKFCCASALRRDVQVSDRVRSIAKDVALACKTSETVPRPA

Assay [19] concerns the target rat Neonicotinoid receptor (NNR), Chrna7 (gene 25302) (UniProt Q05941). Kind of assay: NVS_LGIC_rNNR_BungSens: NovaScreen (NVS) Ligand-Gated Ion Channel Assay for rat Neonicotinoid receptor (NNR) (AID 2283315). An outline of the steps: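 Rat cortical membrane preparation incubated 2.5 h with tritiated or iodinated radioligand and test chemical. Bound radioactivity was filtered and counted by scintillation, and displacement was analysed against DMSO.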

Results filed as inconclusive are left out. The source holds several records for some structures; these can differ, active in one and inactive in another. Active and inactive are the calls of the source. The calls were made as follows: active = hit-call score of the fitted dose curve at least 0.9, where 1 is the maximum; inconclusive = response in the unintended direction; inactive = score below 0.9.

Sequence of human Opioid Receptor Mu (Opiate Mu), OPRM1 (gene 4988) (P35372 whole entry, looked up): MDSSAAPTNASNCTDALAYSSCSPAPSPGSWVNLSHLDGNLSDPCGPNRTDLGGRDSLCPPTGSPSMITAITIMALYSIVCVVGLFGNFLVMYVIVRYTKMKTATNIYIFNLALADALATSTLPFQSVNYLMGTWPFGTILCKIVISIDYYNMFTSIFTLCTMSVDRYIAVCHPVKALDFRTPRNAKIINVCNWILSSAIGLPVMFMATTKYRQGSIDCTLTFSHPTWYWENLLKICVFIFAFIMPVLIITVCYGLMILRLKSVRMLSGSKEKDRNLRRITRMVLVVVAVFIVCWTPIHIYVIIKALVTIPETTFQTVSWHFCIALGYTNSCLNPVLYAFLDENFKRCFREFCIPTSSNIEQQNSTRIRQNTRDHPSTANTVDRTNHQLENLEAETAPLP
Sequence of bovine Estrogen Receptor (ER), ESR1 (gene 407238) (P49884 whole entry, looked up): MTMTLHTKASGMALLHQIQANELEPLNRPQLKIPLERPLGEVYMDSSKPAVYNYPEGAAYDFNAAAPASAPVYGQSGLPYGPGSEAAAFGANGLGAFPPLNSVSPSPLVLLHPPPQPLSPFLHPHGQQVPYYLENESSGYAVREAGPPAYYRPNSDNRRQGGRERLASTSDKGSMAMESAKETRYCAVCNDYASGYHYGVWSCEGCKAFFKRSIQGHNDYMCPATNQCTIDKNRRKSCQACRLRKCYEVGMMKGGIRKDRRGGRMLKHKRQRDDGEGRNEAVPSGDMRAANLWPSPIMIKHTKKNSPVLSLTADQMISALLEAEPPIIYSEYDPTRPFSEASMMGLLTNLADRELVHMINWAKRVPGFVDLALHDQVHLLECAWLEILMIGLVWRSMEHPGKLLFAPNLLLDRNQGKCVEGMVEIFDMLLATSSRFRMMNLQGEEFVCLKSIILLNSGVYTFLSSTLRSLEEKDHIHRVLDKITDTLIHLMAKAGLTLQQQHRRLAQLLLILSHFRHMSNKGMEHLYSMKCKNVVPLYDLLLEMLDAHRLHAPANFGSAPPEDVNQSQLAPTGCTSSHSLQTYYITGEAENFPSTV
Sequence of human Neurokinin, NK2 Receptor, TACR2 (gene 6865) (P21452 whole entry, looked up): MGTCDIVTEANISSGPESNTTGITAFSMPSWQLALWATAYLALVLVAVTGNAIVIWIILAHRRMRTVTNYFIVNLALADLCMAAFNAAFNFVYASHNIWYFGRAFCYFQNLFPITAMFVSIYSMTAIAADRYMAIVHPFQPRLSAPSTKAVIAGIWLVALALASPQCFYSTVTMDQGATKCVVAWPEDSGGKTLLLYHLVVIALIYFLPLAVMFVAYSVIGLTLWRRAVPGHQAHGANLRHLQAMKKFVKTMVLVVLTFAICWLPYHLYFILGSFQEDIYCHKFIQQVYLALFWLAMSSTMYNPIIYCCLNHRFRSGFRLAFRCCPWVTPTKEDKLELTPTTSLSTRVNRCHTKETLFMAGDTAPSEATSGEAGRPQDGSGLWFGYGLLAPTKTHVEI
Sequence of chimpanzee Androgen Receptor (AR), AR (gene 747460) (O97775 whole entry, looked up): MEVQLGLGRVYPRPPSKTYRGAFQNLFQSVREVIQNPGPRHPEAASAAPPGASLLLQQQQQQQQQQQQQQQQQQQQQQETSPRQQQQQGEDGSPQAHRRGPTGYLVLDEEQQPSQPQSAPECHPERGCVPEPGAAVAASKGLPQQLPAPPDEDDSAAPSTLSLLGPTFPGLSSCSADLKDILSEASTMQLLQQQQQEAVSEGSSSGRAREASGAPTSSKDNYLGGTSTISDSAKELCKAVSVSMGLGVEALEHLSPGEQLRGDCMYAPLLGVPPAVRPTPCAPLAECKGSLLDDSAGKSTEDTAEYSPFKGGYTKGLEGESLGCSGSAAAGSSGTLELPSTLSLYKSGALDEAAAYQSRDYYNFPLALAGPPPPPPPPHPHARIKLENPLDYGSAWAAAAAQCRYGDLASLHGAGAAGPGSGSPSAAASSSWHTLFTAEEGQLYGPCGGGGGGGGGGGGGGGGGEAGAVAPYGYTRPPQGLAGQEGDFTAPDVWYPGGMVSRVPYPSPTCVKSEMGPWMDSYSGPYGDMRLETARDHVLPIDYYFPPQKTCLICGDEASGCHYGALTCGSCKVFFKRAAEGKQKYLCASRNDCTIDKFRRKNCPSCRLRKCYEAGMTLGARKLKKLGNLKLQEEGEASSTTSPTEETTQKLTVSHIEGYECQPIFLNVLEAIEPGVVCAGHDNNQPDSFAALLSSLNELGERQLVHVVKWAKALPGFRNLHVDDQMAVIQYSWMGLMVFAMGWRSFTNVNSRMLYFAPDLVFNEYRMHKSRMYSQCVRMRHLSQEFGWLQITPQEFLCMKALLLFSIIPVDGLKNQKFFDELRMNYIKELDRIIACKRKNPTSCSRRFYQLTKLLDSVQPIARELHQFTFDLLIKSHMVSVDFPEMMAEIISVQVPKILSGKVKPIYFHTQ
Sequence of rat Peripheral-type Benzodiazepine Receptor (PBR), Tspo (gene 24230) (P16257 whole entry, looked up): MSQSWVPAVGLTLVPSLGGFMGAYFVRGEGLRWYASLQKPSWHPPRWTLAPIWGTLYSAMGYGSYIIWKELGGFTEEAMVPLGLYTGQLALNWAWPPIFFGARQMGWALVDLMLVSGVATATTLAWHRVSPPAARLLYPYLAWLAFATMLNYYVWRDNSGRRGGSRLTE
Sequence of human Adenosine A1 Receptor (AdoRA1), ADORA1 (gene 134) (P30542 whole entry, looked up): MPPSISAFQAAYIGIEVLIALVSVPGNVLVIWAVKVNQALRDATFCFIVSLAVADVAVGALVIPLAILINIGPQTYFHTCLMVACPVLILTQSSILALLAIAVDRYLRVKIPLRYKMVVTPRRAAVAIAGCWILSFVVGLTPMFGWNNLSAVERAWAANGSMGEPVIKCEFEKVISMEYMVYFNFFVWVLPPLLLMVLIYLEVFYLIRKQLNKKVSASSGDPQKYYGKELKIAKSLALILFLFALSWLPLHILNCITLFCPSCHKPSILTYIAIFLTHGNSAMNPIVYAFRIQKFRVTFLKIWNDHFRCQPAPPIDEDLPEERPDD

By AC50 is commonly meant the concentration giving half of the maximal activity seen. `O=C=Nc1cccc2c(N=C=O)cccc12`: the call in [1] was inactive. The half-maximal activity concentration (AC50) in assay [2] was 0.672 µM (active).

Take `O=C1C=CC(=O)N1c1ccc(Cc2ccc(N3C(=O)C=CC3=O)cc2)cc1`: the values for the half-maximal activity concentration (AC50) in assay [1] and in [3] were 25 µM (active) and 28.4 µM (active), respectively. Further, in [4], the compound was called inactive.

As to `Nc1cccnc1N`, in assay [5], the AC50 is 9.6 µM (active).

Regarding `CCOCN(C(=O)CS(=O)(=O)O)c1c(C)cccc1CC`, the result in assay [2] was inactive.

For the compound `CCC(C)CO` (stereo unspecified), the outcome in [5] was inactive.

For the compound `CCN(CC)c1ccc(C=O)c(O)c1`, the compound was classed as inactive in assay [1], in assay [2], in assay [6] and in [8]. Further, the values for the AC50 in [7] and in assay [9] were 3.82 µM (active) and 0.298 µM (active), respectively.

Consider `O=C(c1ccccc1)c1ccc(O)cc1O`, for which the compound was classed as inactive in [10], in assay [5], in assay [2], in assay [12], in assay [8] and in assay [13]. The outcome in assay [9] was inactive. The concentration at half-maximal activity (AC50) in assay [11] is 29.7 µM (active); in assay [4], 8.41 µM (active); in assay [9], 9.97 µM (active).

In the case of `Oc1ccc(C2(c3ccc(O)c(C4CCCCC4)c3)CCCCC2)cc1C1CCCCC1`, in assay [1], the result was inactive. Further, the AC50 in [14] is 8.57 µM (active); in assay [3], 16.2 µM (active); in [6], 17.3 µM (active).

With `Cc1ccc(S(=O)(=O)C(I)I)cc1`, the outcome in assay [15] was inactive. Besides, the results for the half-maximal activity concentration (AC50) in assay [5], in assay [1] and in [8] were 33.2 µM (active), 6.43 µM (active) and 7.18 µM (active), respectively.

`C[C@]12CC[C@H]3C(=CCc4cc(O)ccc43)[C@@H]1CCC2=O`: the compound was classed as inactive in [10], in assay [12] and in assay [9]. The AC50 in assay [7] is 0.661 µM (active); in [4], 0.0129 µM (active); in [9] it was 5.87 µM (active).

`OCCC(O)CO` (stereo unspecified): in assay [1], the half-maximal activity concentration (AC50) is 37.4 µM (active).

On to `CCCCCCCCCCCCCC[P+](CCCC)(CCCC)CCCC`, for which the AC50 in assay [16] is 6.26 µM (active); in assay [17] it was 1.02 µM (active); in [18] it was 6.46 µM (active); in assay [6], 1.07 µM (active); in assay [8], 12.2 µM (active); in [4] it was 38.3 µM (active). Further, in assay [9], the AC50 is 23.1 µM (active).

Turning to `CC(=O)c1ccccc1N`, the outcome in [2] was inactive.

Turning to `Nc1c(Br)cc([N+](=O)[O-])cc1Br`, the result in assay [11] and in [19] was inactive.

`CN1CN(C)CN(C)C1`: the compound was classed as inactive in assay [1].

Take `CCN(CC)c1ccc(N=Nc2ccccc2)cc1`: the compound was classed as inactive in [1] and in [3].

On to `CCCCCCCCn1sc(Cl)c(Cl)c1=O`, for which the call in assay [16] was inactive. Besides, the results for the concentration at half-maximal activity (AC50) in [18], in [6] and in assay [4] were 16.5 µM (active), 8.39 µM (active) and 12.7 µM (active), respectively.

The record behind these values is PubChem BioAssay (EPA / NIEHS).
